# Measured values published in PubChem BioAssay AID623868 (Vanderbilt High Throughput Screening Facility, 2012).
# In all, about 2,100 compounds went through this assay and about 760 (36%) were called active. Only a sample is shown. Values without a mark were called inactive.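 How the source made its calls: active means thallium-flux fluorescence traces judged by eye to show enhanced or reduced glutamate response, manual score 1 or -1, so both directions (some results past the limit were not filed as active); inactive means the rest, including fluorescent or raised-baseline compounds.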
# Experiment: thallium influx changes without GIRK channels – cell-based, HEK-293 rmGlu8, no GIRK, thallium flux, counter-screen for GIRK activator project, confirmation (AID 623868);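 further: extra codes mark interference with 3 for fluorescent and 4 for baseline rise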
# Details: thallium flux fluorescence, at 10 µM, actives lie on both sides, codes: 1 enhancer, -1 blocker, 0 none, thallium stimulus containing EC20 glutamate
row,Structure (SMILES),manual score
1,FC(F)(F)c1ccc2nnc(-c3c(Cl)cccc3Cl)n2c1,0
2,Cc1ccn2c(NC3CCCCC3)c(C(C)C)nc2c1,0
3,COc1cc(NC(=O)CCn2c(=O)[nH]c3ccsc3c2=O)cc(OC)c1,0
4,Cc1csc(SCC(=O)Nc2nc3ccccc3s2)n1,0
5,C=CCn1c(=O)c2c(C)c(C)sc2n2c(Nc3ccc(OC)cc3)nnc12,-1 (active)
6,Cc1cc(=S)[nH]c2c(C)cccc12,1 (active)
7,CCc1cc(-c2n[nH]c(=S)n2C(C)c2ccccc2)cs1 (stereo not given),1 (active)
8,O=C(Oc1c(Cl)cc(Cl)c2cccnc12)c1ccco1,1 (active)
9,CCN1c2ccccc2-c2nc3ccccc3n2C1c1ccco1 (stereo not given),0
10,Cc1ccccc1OCC(=O)Nc1ccccc1N1CCOCC1,-0.5
11,Cc1oc(-c2cccc(Cl)c2)nc1CN1CCC(C(=O)NCc2ccco2)CC1,0
12,Fc1cccc(-n2c(-c3ccco3)nc3nc4ccccc4nc32)c1,0
13,COc1ccc(NC(=S)Nc2ccc(OCc3ccccc3)cc2)cc1OC,0
14,O=C(/C=C/c1ccccc1)NC(NC(=S)Nc1cccc(Cl)c1)C(Cl)(Cl)Cl (stereo not given),0
15,O=C(c1cnn2c(C(F)(F)F)cc(-c3cccs3)nc12)N1CCN(Cc2ccccc2)CC1,0
16,Fc1ccc(NC(=S)N/N=C/c2cccc(Br)c2)c(F)c1,1 (active)
17,Cc1ccc(-c2cn(-c3ccccc3)c(SCC(=O)NC3CCS(=O)(=O)C3)n2)cc1C (stereo not given),1 (active)
18,O=C1c2ccccc2NC(c2ccc(-c3cccc(Cl)c3)o2)N1O (stereo not given),1 (active)
19,CC1=NN(c2ccccc2)C(=O)/C1=C\c1c(C)[nH]n(-c2ccccc2)c1=O,0
20,CC1CCCC(NC(=S)NC(=O)c2cncc(Br)c2)C1C (stereo not given),1 (active)
21,Cc1ccc(S(=O)(=O)n2cnc3cc([N+](=O)[O-])ccc32)cc1C,0
22,O=C1C2C3C=CC(C3)C2C(=O)N1/N=C/c1cn(Cc2ccccc2)c2ccccc12 (stereo not given),0
23,Cc1cccc(NC(=O)CN(c2ccc(C(C)C)cc2)S(=O)(=O)c2c(C)nn(C)c2C)n1,0
24,O=C(NC(=S)N1CCN(c2ccc(Cl)cc2[N+](=O)[O-])CC1)c1cccs1,1 (active)
25,CN1/C(=C\C=C2/C(=O)Oc3ccccc3C2=O)C(C)(C)c2ccccc21,3
26,CC(=O)Nc1nnc(C)s1,0
27,CC12CC3CC(C)(C1)CC(C(=O)NC(=S)N1CCCCC1)(C3)C2,1 (active)
28,CC12CC3CC(C)(C1)CC(C(=O)NC(=S)N1CCOCC1)(C3)C2,1 (active)
29,CCc1ccc(NCc2cc3c(C)nn(-c4ccccc4)c3[nH]c2=O)cc1,0
30,O=C(Nc1nc(-c2ccccc2)c(-c2ccccc2)o1)c1ccc(F)cc1,1 (active)
